Test results published in PubChem BioAssay (EPA / NIEHS).
Calls of active or inactive are those of the source. Rule for the calls: active = hit-call score of the fitted dose curve at least 0.9, where 1 is the maximum; inactive = score below 0.9.

What was measured:
Settings in all cases: mRNA level, 48 h; actives raise or lower the signal
[1] = read-out: Insulin Like Growth Factor 1 (IGF1), IGF1 (gene 3479); assay: LTEA_HepaRG_IGF1: Life Technologies and Expression Analysis (LTEA) Assay for Insulin Like Growth Factor 1 (IGF1) using HepaRG (AID 2283506)
Summary of the method: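 Expression measured by TaqMan qRT-PCR on a Fluidigm array, with three housekeeping genes for normalisation, after 48 h treatment of HepaRG cells. Top concentration 100 uM with half-log steps, 0.5% DMSO vehicle, bidirectional fit.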

[2] = read-out: Intercellular Adhesion Molecule 1 (ICAM1), ICAM1 (gene 3383); assay: LTEA_HepaRG_ICAM1: Life Technologies and Expression Analysis (LTEA) Assay for Intercellular Adhesion Molecule 1 (ICAM1) using HepaRG (AID 2283507)
Summary of the method: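 Gain or loss of transcript in HepaRG hepatic cells is quantified by qRT-PCR after 48 h chemical exposure (up to 100 uM, half-log steps), with DMSO as baseline.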

[3] = read-out: Insulin-like growth factor-binding protein 1 (IGFBP1), IGFBP1 (gene 3484); assay: LTEA_HepaRG_IGFBP1: Life Technologies and Expression Analysis (LTEA) Assay for Insulin-like growth factor-binding protein 1 (IGFBP1) using HepaRG (AID 2283508)
Summary of the method: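 mRNA induction or loss was quantified by qRT-PCR after 48 h chemical exposure of human HepaRG cells, with 0.5% DMSO as vehicle and baseline. Concentration-response over eight points up to 100 uM.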

[4] = read-out: Interleukin 6 Receptor (IL6R), IL6R (gene 3570); assay: LTEA_HepaRG_IL6R: Life Technologies and Expression Analysis (LTEA) Assay for Interleukin 6 Receptor (IL6R) using HepaRG (AID 2283510);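 for AC50: differentiated human HepaRG liver cells in serum-free induction medium; TaqMan qRT-PCR signal normalized to ACTB GAPDH and POLR2A housekeeping genes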
Summary of the method: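 IL6R transcript level by qRT-PCR after 48 h chemical exposure (8-point, half-log, max 100 uM, 0.5% DMSO vehicle) of HepaRG cells in serum-free induction medium. Normalized to three housekeeping genes; curves fitted in both directions relative to DMSO.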

[5] = read-out: Potassium channel subfamily K member 1 (KCNK1), KCNK1 (gene 3775); assay: LTEA_HepaRG_KCNK1: Life Technologies and Expression Analysis (LTEA) Assay for Potassium channel subfamily K member 1 (KCNK1) using HepaRG (AID 2283511)
Summary of the method: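 Human HepaRG cultures receive test chemicals for 48 h in 0.5% DMSO, top concentration 100 uM with half-log dilutions. Induction or suppression of KCNK1 mRNA relative to DMSO is derived by bidirectional fitting of qRT-PCR data.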

[6] = read-out: Keratin 19 (KRT19), KRT19 (gene 3880); assay: LTEA_HepaRG_KRT19: Life Technologies and Expression Analysis (LTEA) Assay for Keratin 19 (KRT19) using HepaRG (AID 2283512)
Summary of the method: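 Gene-expression endpoint in the human liver line HepaRG after 48 h exposure to up to 100 uM test chemical with 0.5% DMSO vehicle; KRT19 mRNA by qRT-PCR, analyzed bidirectionally versus DMSO.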

[7] = read-out: JUN Transcription Factor, JUN (gene 3725); assay: LTEA_HepaRG_JUN: Life Technologies and Expression Analysis (LTEA) Assay for JUN Transcription Factor using HepaRG (AID 2283513)
Summary of the method: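 mRNA measured by TaqMan qRT-PCR after 48 h chemical exposure of HepaRG cultures; normalization to three housekeeping genes. Duplicate eight-point half-log curves from 100 uM in 0.5% DMSO; gain or loss fitted against DMSO baseline.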

[8] = read-out: MicroRNA 122 (MIR122), gene 406906; assay: LTEA_HepaRG_MIR122: Life Technologies and Expression Analysis (LTEA) Assay for MicroRNA 122 (MIR122) using HepaRG (AID 2283516); note: the transcript read is the microRNA miR-122
Summary of the method: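 Expression measured by microfluidic qRT-PCR with three housekeeping genes for normalisation, after 48 h treatment of HepaRG cultures. Eight concentrations (top 100 uM, half-log steps, 0.5% DMSO vehicle) in duplicate; gain or loss fitted relative to vehicle.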

[9] = read-out: matrix metalloproteinase-10 (MMP10), MMP10 (gene 4319); assay: LTEA_HepaRG_MMP10: Life Technologies and Expression Analysis (LTEA) Assay for matrix metalloproteinase-10 (MMP10) using HepaRG (AID 2283517)
Summary of the method: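 In differentiated HepaRG cultures kept in 0.5% DMSO, test chemicals act for 48 h over an eight-point range with a top dose of 100 uM. Expression is then quantified by TaqMan RT-PCR against ACTB, GAPDH and POLR2A.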

MYC, MYC (gene 4609) = assay: LTEA_HepaRG_MYC: Life Technologies and Expression Analysis (LTEA) Assay for MYC using HepaRG (AID 2283518)
Summary of the method: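 Cells are thawed, plated and cultured 48 h, then treated for 48 h with test chemicals (eight half-log concentrations from 100 uM, 0.5% DMSO vehicle). RNA is isolated and MYC expression quantified by qRT-PCR against three housekeeping genes.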

[10] = read-out: matrix metalloproteinase-3 (MMP3), MMP3 (gene 4314); assay: LTEA_HepaRG_MMP3: Life Technologies and Expression Analysis (LTEA) Assay for matrix metalloproteinase-3 (MMP3) using HepaRG (AID 2283519)
Summary of the method: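 Human liver HepaRG cultures received chemicals (top concentration 100 uM, 0.5% DMSO) for 48 h in duplicate. MMP3 mRNA induction or loss was then assessed via TaqMan qRT-PCR with housekeeping-gene normalisation.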

[11] = read-out: Paternally Expressed 10 (PEG10), PEG10 (gene 23089); assay: LTEA_HepaRG_PEG10: Life Technologies and Expression Analysis (LTEA) Assay for Paternally Expressed 10 (PEG10) using HepaRG (AID 2283520);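 for AC50: differentiated HepaRG human liver cells in serum-free induction medium with 0.5% DMSO; PEG10 transcript by qRT-PCR normalised to ACTB GAPDH and POLR2A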
Summary of the method: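 PEG10 transcript measured by Fluidigm qRT-PCR, normalized to three housekeeping genes, in HepaRG cells treated 48 h (highest 100 uM, half-log steps, 0.5% DMSO vehicle). Cells plated 48 h before switching to serum-free induction medium.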

[12] = read-out: Protein phosphatase 2A (PPP2R4), PTPA (gene 5524); assay: LTEA_HepaRG_PPP2R4: Life Technologies and Expression Analysis (LTEA) Assay for Protein phosphatase 2A (PPP2R4) using HepaRG (AID 2283522)
Summary of the method: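 Expression was quantified by Fluidigm qRT-PCR normalised to three housekeeping genes after 48 h treatment. Human HepaRG cells received an 8-point series from 100 µM downward by half-logs, in duplicate with 0.5% DMSO vehicle and 1 mM phenobarbital as induction control.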

[13] = read-out: Phosphatase and tensin (PTEN), PTEN (gene 5728); assay: LTEA_HepaRG_PTEN: Life Technologies and Expression Analysis (LTEA) Assay for Phosphatase and tensin (PTEN) using HepaRG (AID 2283523)
Summary of the method: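 Expression of PTEN is quantified in the human liver line HepaRG following two days of dosing (top concentration 100 uM, half-log dilutions, 0.5% DMSO). Values derive from bidirectional curve fitting relative to DMSO controls.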

[14] = read-out: solute carrier (SLC22A1), SLC22A1 (gene 6580); assay: LTEA_HepaRG_SLC22A1: Life Technologies and Expression Analysis (LTEA) Assay for solute carrier (SLC22A1) using HepaRG (AID 2283524);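 for AC50: differentiated human HepaRG liver cells in serum-free induction medium; TaqMan qRT-PCR normalized to ACTB GAPDH and POLR2A housekeeping genes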
Summary of the method: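 Transcript induction or suppression of SLC22A1 in human HepaRG cultures is scored after 48 h chemical treatment, with DMSO (0.5%) as baseline for bidirectional fitting. Concentrations span eight half-log points topping at 100 uM.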

[15] = read-out: Pyruvate Dehydrogenase Kinase 4 (PDK4), PDK4 (gene 5166); assay: LTEA_HepaRG_PDK4: Life Technologies and Expression Analysis (LTEA) Assay for Pyruvate Dehydrogenase Kinase 4 (PDK4) using HepaRG (AID 2283525)
Summary of the method: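 Eight-point, half-log concentration series (max 100 uM, 0.5% DMSO) applied to differentiated HepaRG cells for 48 h in duplicate. Endpoint: PDK4 mRNA induction or repression by qRT-PCR against DMSO baseline.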

[16] = read-out: Nuclear factor NF-kappa-B p105 subunit (Homo sapiens) (UniProt P19838); assay: LTEA_HepaRG_NFKB1: Life Technologies and Expression Analysis (LTEA) Assay for Nuclear Factor Kappa B Subunit 1 (NFKB1) using HepaRG (AID 2283521);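 for outcome: differentiated human HepaRG liver cells in serum-free induction medium; TaqMan qRT-PCR transcript normalised to ACTB GAPDH and POLR2A housekeeping genes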
Summary of the method: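 HepaRG, 48 h exposure; 8-pt half-log series from 100 uM in 0.5% DMSO; duplicates. Readout: NFKB1 mRNA by qRT-PCR (Fluidigm arrays), housekeeping-normalized. Gain/loss fit vs DMSO baseline.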

[17] = read-out: Lipoprotein lipase (LPL), LPL (gene 4023); assay: LTEA_HepaRG_LPL: Life Technologies and Expression Analysis (LTEA) Assay for Lipoprotein lipase (LPL) using HepaRG (AID 2283515)
Summary of the method: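 Concentration-response testing used half-log steps from 100 uM in 0.5% DMSO on human HepaRG cells, 48 h, duplicate wells. Phenobarbital 1 mM served as induction control; LPL mRNA was normalized to ACTB, GAPDH, POLR2A.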

Nuclear factor NF-kappa-B p105 subunit (Homo sapiens), sequence (P19838 whole entry, looked up): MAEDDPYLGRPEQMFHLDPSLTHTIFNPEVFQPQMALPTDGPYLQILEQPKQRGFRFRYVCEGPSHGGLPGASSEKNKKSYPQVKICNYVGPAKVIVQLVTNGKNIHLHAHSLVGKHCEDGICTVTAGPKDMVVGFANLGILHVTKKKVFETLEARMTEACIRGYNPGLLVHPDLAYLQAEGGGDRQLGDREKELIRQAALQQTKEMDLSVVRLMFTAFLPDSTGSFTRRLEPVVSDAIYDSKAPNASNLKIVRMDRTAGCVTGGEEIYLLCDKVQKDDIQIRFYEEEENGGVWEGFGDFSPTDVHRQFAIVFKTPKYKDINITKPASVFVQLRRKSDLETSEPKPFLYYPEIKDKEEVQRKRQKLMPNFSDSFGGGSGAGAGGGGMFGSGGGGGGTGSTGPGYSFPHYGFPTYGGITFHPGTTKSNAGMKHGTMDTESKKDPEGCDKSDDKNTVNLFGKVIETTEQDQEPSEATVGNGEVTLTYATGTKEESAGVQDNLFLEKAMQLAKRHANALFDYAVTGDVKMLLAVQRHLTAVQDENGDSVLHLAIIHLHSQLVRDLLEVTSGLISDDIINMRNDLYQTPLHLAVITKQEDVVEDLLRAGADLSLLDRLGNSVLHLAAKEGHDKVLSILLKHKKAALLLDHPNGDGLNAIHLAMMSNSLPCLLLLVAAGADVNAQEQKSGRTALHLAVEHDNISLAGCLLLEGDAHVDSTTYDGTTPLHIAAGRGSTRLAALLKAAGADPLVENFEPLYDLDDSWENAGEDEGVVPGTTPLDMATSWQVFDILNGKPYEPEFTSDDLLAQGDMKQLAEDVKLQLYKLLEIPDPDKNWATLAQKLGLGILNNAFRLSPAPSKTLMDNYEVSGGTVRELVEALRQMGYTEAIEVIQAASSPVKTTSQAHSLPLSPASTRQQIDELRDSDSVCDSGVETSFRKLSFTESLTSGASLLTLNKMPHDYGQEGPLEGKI

With `COCCO` the outcome [1] was “inactive”, the outcome [2] was “inactive” and the outcome [3] was “inactive”. For the same molecule, the outcome [4] was “inactive”, the outcome [5] was “inactive” and the outcome [6] was “inactive”. The outcome [7] was “inactive”, the outcome [8] was “inactive” and the outcome [9] was “inactive”. The outcome (MYC, MYC (gene 4609)) was “inactive”, the outcome [10] was “inactive” and the outcome [11] was “inactive”. For the same molecule, the outcome [12] was “inactive”, the outcome [13] was “inactive” and the outcome [14] was “inactive”. For the same molecule, the outcome [15] was “inactive”.
`CCOC(=O)C(C)Oc1ccc(Oc2cnc3cc(Cl)ccc3n2)cc1` (stereo not given) was tested, and the AC50 [1] was 1.06 µM (active), the outcome [2] was “inactive” and the outcome [3] was “inactive”. For the same molecule, the outcome [4] was “inactive”, the outcome [5] was “inactive” and the outcome [6] was “inactive”. The outcome [7] was “inactive”, the outcome [8] was “inactive” and the outcome [9] was “inactive”. The outcome (MYC, MYC (gene 4609)) was “inactive”, the AC50 [10] was 8.53 µM (active) and the outcome [11] was “inactive”. The outcome [12] was “inactive”, the outcome [13] was “inactive” and the AC50 [14] was 17.2 µM (active). The AC50 [15] was 70 µM (active).
In the case of `O=C(O)C1(C(=O)Nc2ccc(Cl)cc2Cl)CC1`, the outcome [1] is reported as “inactive”, the outcome [2] is reported as “inactive” and the outcome [3] is reported as “inactive”. For the same molecule, the outcome [4] was “inactive”, the outcome [5] was “inactive” and the outcome [6] was “inactive”. The outcome [7] was “inactive”, the AC50 [8] was 50 µM (active) and the outcome [9] was “inactive”. For the same molecule, the outcome (MYC, MYC (gene 4609)) was “inactive”, the AC50 [10] was 50 µM (active) and the AC50 [11] was 39.8 µM (active). For the same molecule, the AC50 [16] was 22.9 µM (active), the AC50 [12] was 61.9 µM (active) and the outcome [13] was “inactive”. The AC50 [14] was 74.3 µM (active) and the AC50 [15] was 7.18 µM (active).
In the case of `CCCCOC(=O)C(C)Oc1ccc(Oc2ccc(C(F)(F)F)cn2)cc1` (stereo not given), the outcome [1] is reported as “inactive”, the outcome [2] is reported as “inactive” and the outcome [3] is reported as “inactive”. For the same molecule, the outcome [4] was “inactive”, the outcome [5] was “inactive” and the outcome [6] was “inactive”. The outcome [7] was “inactive”, the outcome [8] was “inactive” and the outcome [9] was “inactive”. For the same molecule, the outcome (MYC, MYC (gene 4609)) was “inactive”, the outcome [10] was “inactive” and the outcome [11] was “inactive”. The outcome [16] was “inactive”, the outcome [12] was “inactive” and the outcome [13] was “inactive”. For the same molecule, the outcome [14] was “inactive” and the outcome [15] was “inactive”.
In the case of `CC(=O)[C@H]1CC[C@H]2[C@@H]3CCC4=CC(=O)CC[C@]4(C)[C@H]3CC[C@]12C`, the AC50 [1] is reported as 32.4 µM (active), the AC50 [2] is reported as 33.3 µM (active) and the AC50 [3] is reported as 27.4 µM (active). For the same molecule, the AC50 [4] was 50 µM (active), the AC50 [5] was 56.6 µM (active) and the AC50 [6] was 50 µM (active). The AC50 [7] was 50 µM (active), the AC50 [8] was 32.3 µM (active) and the AC50 [9] was 61.9 µM (active). For the same molecule, the AC50 (MYC, MYC (gene 4609)) was 34.3 µM (active), the AC50 [10] was 66 µM (active) and the AC50 [11] was 7.52 µM (active). The AC50 [12] was 87.5 µM (active), the AC50 [13] was 87.5 µM (active) and the AC50 [14] was 38.2 µM (active). The AC50 [15] was 22.9 µM (active).
`CCCCCOC(=O)COc1cc(N2C(=O)C3=C(CCCC3)C2=O)c(F)cc1Cl` was tested, and the outcome [1] was “inactive”, the outcome [2] was “inactive” and the outcome [3] was “inactive”. The outcome [4] was “inactive”, the outcome [5] was “inactive” and the outcome [6] was “inactive”. For the same molecule, the outcome [7] was “inactive”, the outcome [17] was “inactive” and the outcome [8] was “inactive”. For the same molecule, the outcome [9] was “inactive”, the outcome (MYC, MYC (gene 4609)) was “inactive” and the outcome [10] was “inactive”. For the same molecule, the outcome [11] was “inactive”, the outcome [12] was “inactive” and the outcome [13] was “inactive”. The outcome [14] was “inactive” and the outcome [15] was “inactive”.
For `CCN(CC)C(=O)c1cccc(C)c1`, the AC50 [1] was 13.1 µM (active), the outcome [2] was “inactive” and the outcome [3] was “inactive”. The outcome [4] was “inactive”, the outcome [5] was “inactive” and the outcome [6] was “inactive”. For the same molecule, the outcome [7] was “inactive”, the outcome [8] was “inactive” and the outcome [9] was “inactive”. The outcome (MYC, MYC (gene 4609)) was “inactive”, the outcome [10] was “inactive” and the outcome [11] was “inactive”. For the same molecule, the outcome [12] was “inactive”, the outcome [13] was “inactive” and the outcome [14] was “inactive”. For the same molecule, the outcome [15] was “inactive”.
